# High-throughput results (PubChem BioAssay)
# The list is not random: actives were taken first. Their share in the collection is about 4.1%.
# hgDAF-12 ag: activates the H. glycines DAF-12 receptor ligand-binding domain. HEK293 GAL4-hgDAF12 UAS-luciferase reporter, agonist luminescence; normalized to butyrate control. activation, % at 6.8 µM. 370,000 compounds, 1.8% hits. AID 687014;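 active = activation above a cutoff set at the mean of all screened compounds plus 3 SD, cut at about 10% in these data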;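 also: 0% = DMSO wells and 100% = sodium butyrate wells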
# hcDAF12 agonist: activates DAF-12 receptor from parasite H. contortus | HEK293 hcDAF-12 lit1-tk-luc reporter, luminescence; 0% DMSO, 100% Δ7-dafachronic acid | activation, % at 6.8 µM | 370,000 compounds, 1.4% hits | AID 652067;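 active = activation above the mean of all tested compounds plus 3 SD, cut at about 5.5% in these data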;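 also: 100% = response to 3 µM Δ7-dafachronic acid high control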
# DAX1 inh-1: DAX1 (NR0B1) inhibition, primary screen; AID 652010; inhibition, % at 6.8 µM; 370,000 compounds, 1.1% hits; HEK293T StAR-luciferase reporter, SF-1/DAX-1 repression relief;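 active = inhibition above the mean over all tested compounds plus 3 SD, cut at about 3.6% in these data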;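 also: 0% = DAX-1 cells with DMSO and 100% = cells lacking DAX-1 with DMSO; higher inhibition means more luminescence from relief of DAX-1 repression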
# ssDAF-12 act: activators of S. stercoralis DAF-12 nuclear receptor | HEK293 ssDAF-12/GRIP1 lit1-tk-luc reporter, luminescence; % of 3 µM dafachronic acid response | activation, % at 6.8 µM | 370,000 compounds, 1% hits | AID 652126;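 active = activation above the mean over all tested compounds plus 3 SD, cut at about 0.9% in these data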;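 also: 0% = DMSO-only wells and 100% = 3 µM delta7-dafachronic acid wells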
# DAX1 inh-2: inhibitors of human orphan nuclear receptor DAX1 (NR0B1). P51843. HEK293 Gal4-DAX1 luciferase reporter, luminescence. inhibition, % at 6.75 µM. 340,000 compounds, 0.99% hits. AID 504766;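 active = inhibition above the mean over all tested compounds plus 3 SD, cut at about 4.2% in these data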;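 also: 0% = DAX1-transfected cells with DMSO and 100% = empty-vector control cells with DMSO; inhibition shows as a rise in luminescence from relieved DAX1 repression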
# Target sequence (P51843 207-470 limits assumed): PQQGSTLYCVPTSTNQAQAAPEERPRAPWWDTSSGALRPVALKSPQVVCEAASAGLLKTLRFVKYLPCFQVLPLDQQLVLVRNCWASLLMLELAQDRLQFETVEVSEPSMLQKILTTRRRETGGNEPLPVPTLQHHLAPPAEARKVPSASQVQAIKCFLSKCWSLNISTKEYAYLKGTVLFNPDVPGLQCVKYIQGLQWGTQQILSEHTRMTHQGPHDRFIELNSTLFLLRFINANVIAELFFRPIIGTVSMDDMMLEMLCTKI
# * marks the source's active call; other numbers are inactive results; · = no result given.
SMILES,hgDAF-12 ag,hcDAF12 agonist,DAX1 inh-1,ssDAF-12 act,DAX1 inh-2
C=CCN1C(=O)[C@H](CC(=O)NCC23CC4CC(CC(C4)C2)C3)[C@@]2(C(=O)OCC)CCCC=C12,0.4,-3.3,-1.7,-1.3,·
O=C(NNc1nc2ccccc2s1)C1CC1,1.1,3.0,0.1,0.7,0.5
CCN(CC)C1CCN(Cc2cn[nH]c2-c2ccc(OC)c(F)c2)C1 (stereo not drawn),4.6,-0.2,-0.2,-1.5,·
Cc1cccc(NC(=S)N2CCN(Cc3ccccc3)CC2)c1C,1.2,5.9*,0.4,-0.8,-0.8
O=C(Nc1ccc(Cl)cc1)c1ccncc1,1.7,-0.7,0.1,-0.3,-0.5
Cc1ccc(N=CNc2ccc(C)cc2C)c(C)c1,-1.0,0.3,-0.4,1.8*,·
O=C(CN1C(=O)C2CCCCC2C1=O)Nc1ccccc1N1CCCC1 (stereo not drawn),1.7,0.8,4.1*,-0.8,1.9
O=C(/C=C/c1ccc(Cl)cc1)NC(=S)Nc1ccc(NC(=O)c2ccco2)cc1,-1.0,-1.3,-0.9,-2.1,-1.7
CCCCOc1ccc(C(=O)NCCc2ccccc2)cc1,6.2,2.0,1.7,1.1*,3.0
O=C(O)CCc1nc(-c2cccs2)no1,1.2,0.5,-0.1,-0.3,-0.3
Cc1cc(C)c(O)c(-c2cc(C(=O)Nc3cccnc3)[nH]n2)c1,1.4,-3.4,0.0,-1.9,-0.9
CC(OC(=O)c1n[nH]c2ccccc12)C(=O)Nc1ccccc1[N+](=O)[O-] (stereo not drawn),3.5,2.6,-0.4,1.0*,-1.0
CCOC(=O)CN1C(=O)CN(c2ccc(C)cc2)C1=O,7.6,2.3,1.5,0.0,0.7
CCCCc1nc2cc(C(=O)NC(C)c3cnn(C)c3)ccc2o1 (stereo not drawn),7.5,2.2,3.8*,-0.9,0.9
Cc1ccc(C2/C=C\CC(NC(=O)OCC3c4ccccc4-c4ccccc43)CC(=O)N2Cc2ccccc2)cc1 (stereo not drawn),1.6,-0.8,-1.2,-1.5,1.4
O=C(NCc1ccccc1)C(c1ccncc1)n1c(=O)c(-c2cc3ccccc3[nH]2)nc2ccccc21 (stereo not drawn),8.7,5.7*,3.1,2.7*,·
COC(=O)C(C)N1C(=O)S/C(=C/c2cc(C)n(C(C)C)c2C)C1=O (stereo not drawn),11.5*,1.8,1.9,-0.7,-0.3
O=C(O)c1[nH]c2ccccc2c1C=NCc1ccccc1Cl,-1.0,2.4,0.5,-0.5,4.9*
COc1ccc(C(=O)Nc2ncc(C)s2)cc1S(=O)(=O)N1CCOCC1,-0.8,-0.3,-2.6,0.1,0.0
Cc1ccc(Sc2ccc(CO)cc2[N+](=O)[O-])cc1,2.6,-2.0,0.2,11.0*,0.2
O=C(CNC(=O)c1ccc(F)cc1)c1ccc(Cl)cc1,10.6*,2.9,1.3,0.1,1.3
CCc1ccc(-c2nc(SCC(=O)NC3CCS(=O)(=O)C3)n[nH]2)cc1 (stereo not drawn),0.1,0.6,3.6*,0.5,2.8
Cn1cccc([N+](=O)[O-])c1=O,1.2,0.1,0.8,-0.7,-0.6
O=C(N/N=C/C(Br)=C\c1ccccc1)c1cccs1,9.1,4.0,2.0,-0.2,·
O=C(Nc1ccc2c(c1)OCO2)c1cnccn1,7.2,0.8,1.8,-0.9,2.9
SMILES,hgDAF-12 ag,hcDAF12 agonist,DAX1 inh-1,ssDAF-12 act,DAX1 inh-2
CCCCN(C)c1c2c(nc3ncnn13)CCCC2,-3.8,-0.8,-1.1,-0.6,·
CS(=O)(=O)c1ccccc1C(=O)Nc1cc2c(cc1C(=O)O)OCCCO2,1.0,-0.3,0.5,-1.2,5.8*
S=C(Nc1ccc(Cl)cc1Cl)N1CCCCC1,1.9,5.8*,0.3,-1.0,0.5
O=c1cc(Cl)[nH]c(=O)n1CCNc1ncc(C(F)(F)F)cc1Cl,11.1*,4.8,1.3,-0.8,2.0
Cc1[nH]nc(Nc2ccccc2)c1[N+](=O)[O-],3.9,-1.2,0.1,-1.3,1.1
O=C(NCCc1ccccc1)c1ccccc1SCC(=O)N1CCCC1,6.0,6.4*,2.1,1.2*,-0.3
